Source: PubChem BioAssay (NCI)
The panel holds about 79,000 compounds, 15% with a hit somewhere; the sample as a whole holds those more often. A number with no mark means an inactive call. The source made the active and inactive calls. Rule as the data show it: active = growth inhibition above about 70%; inactive = the rest.

Tests used:
[1] = NCI Yeast Anticancer Drug Screen. Data for the rad50 strain (AID 155);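 also: 0% = growth of vehicle-only cultures of the same strain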; details: S. cerevisiae rad50 strain growth inhibition; at 50.0 µM; hits give high values
How it was run: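 Cells are treated with compound, grown, and their growth is then scored against vehicle-only cultures of the same repair-deficient yeast strain.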

[2] = NCI Yeast Anticancer Drug Screen. Data for the mec2-1 strain (AID 157); details: S. cerevisiae mec2-1 strain, at 50.0 µM, hits give high values
How it was run: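 Compounds were applied to mec2-1 yeast cells. Their growth was then compared with that of vehicle-treated cultures to give growth inhibition.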

[3] = NCI Yeast Anticancer Drug Screen. Data for the sgs1 mgt1 strain (AID 161);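 also: 0% = growth of cultures given vehicle only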; details: S. cerevisiae sgs1 mgt1 strain, at 50.0 µM, hits give high values
How it was run: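 Yeast cells carrying a defined DNA-repair defect were exposed to test compounds. Growth inhibition was measured relative to vehicle-treated controls.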

[4] = NCI Yeast Anticancer Drug Screen. Data for the cln2 rad14 strain (AID 165);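 also: 0% = growth equal to vehicle treated cultures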; details: S. cerevisiae cln2 rad14 strain, at 50.0 µM, hits give high values
How it was run: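 Strain: cln2 rad14 yeast, altered in cell cycle control and DNA damage repair. Read-out: growth inhibition vs vehicle.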

[5] = NCI Yeast Anticancer Drug Screen. Data for the bub3 strain (AID 167); details: S. cerevisiae bub3 mutant strain, at 50.0 µM, hits give high values
How it was run: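 Part of a panel of yeast mutants defective in DNA damage repair or cell cycle regulation. Each strain is grown with compound, and inhibition is calculated relative to solvent-treated cultures.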

[6] = NCI Yeast Anticancer Drug Screen. Data for the mlh1 rad18 strain (AID 175); details: S. cerevisiae mlh1 rad18 strain growth inhibition; at 50.0 µM; hits give high values
How it was run: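 A repair-deficient yeast strain is exposed to test compound, and growth is scored relative to vehicle-treated controls.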

Structure (SMILES) | growth inhibition [1] | growth inhibition [2] | growth inhibition [3] | growth inhibition [4] | growth inhibition [5] | growth inhibition [6]
Cc1cccc(NC(=O)c2cccc([N+](=O)[O-])c2O)c1C | 3.1% | 9.05% | 14.2% | 11.8% | -2.7% | -87%
Cc1ccc(C)c(OC(=O)NC2CCCCC2)c1 | -4.9% | -15.1% | -15.1% | -57.6% | 0% | -19.9%
CC1(c2cccs2)C(=O)NC(=O)N1C(=O)CCl (configuration not stated) | 6.8% | 4.55% | -6.65% | -2.75% | 9.3% | 5.55%
CCOC1NC(=O)Oc2ccccc21 (configuration not stated) | 4.2% | 0.5% | 8.1% | 7.35% | 10.9% | -37.4%
COc1ccc(N=Nc2sc(N)nc2-c2cccc([N+](=O)[O-])c2)cc1 | 5% | 4.85% | 10.1% | -13.8% | 8.6% | 11.7%
O=C(Nc1cccc([N+](=O)[O-])c1)Nc1ccccc1F | 11.7% | 10% | 14.1% | 10.5% | 19.2% | 9.55%
O=C1C(=O)c2ccccc2C(O)=C1c1ccccc1 | 28.6% | 22.8% | 47.2% | 7.75% | 5.6% | 51%
NCCCCCC(CCN)SCC1OC(n2cnc3c(N)ncnc32)C(O)C1O (configuration not stated) | 17.6% | -2.45% | -5.1% | -7.45% | -0.95% | 25.9%
CCCCSCCOC(=O)Nc1ccc(Cl)cc1 | 98.8% (active) | 99.3% (active) | 98% (active) | 95.7% (active) | 99.3% (active) | 98.8% (active)
CC(C)(C)OC(=O)C1CCC/C1=N/Nc1ccc([N+](=O)[O-])cc1[N+](=O)[O-] (configuration not stated) | -38.3% | -46% | 10.3% | 24.2% | 20.7% | -11.6%
COc1ccc(/C=C/C(=O)CC(=O)/C=C/c2ccc(OC)cc2)cc1 | 23.1% | 35% | 7.65% | 0.6% | -2.75% | 10.8%
CC(=O)Nc1cc2c(cc1Cl)[nH]c(=O)c1ccccc12 | 8.1% | -10.9% | -19.8% | -3.25% | 11.4% | 7.5%
N#CCC(=O)N/N=C\C(O)C(O)C(O)C(O)CO (configuration not stated) | 0.1% | 2.6% | -10.8% | -1.45% | 4.5% | 11.1%
COc1ccc2[nH]c(=O)c(CO)c(CO)c2c1 | 0.45% | -12.2% | -1% | -26.1% | 0.55% | 4.35%
CN(C)Cc1cccc(-c2ccccc2)c1O | 21.8% | -4.9% | 12% | -15.8% | 5.3% | 17.2%
BrCCCCCOc1ccc(-c2c3ccccc3c(-c3ccc(OCCCCCBr)cc3)c3ccccc23)cc1 | 11.4% | 18.1% | 12.8% | 0.05% | -12.9% | 12.8%
CCC(=O)Nc1nc2c(ncn2C2OC(COC(=O)CC)C(OC(=O)CC)C2OC(=O)CC)c(=O)[nH]1 (configuration not stated) | -11.6% | 5.2% | 18.5% | 6.25% | 6.8% | -7.3%
CCOC(=O)Nc1ccc(C2SCCN2C(=O)NC)cc1 (configuration not stated) | 8.35% | -22.1% | 18.4% | 17.4% | 5.85% | 32.2%
CC(C)(C)C1CCC2c3c([nH]c4ncccc34)C3C(=O)N(c4ccccc4)C(=O)C3C2C1 (configuration not stated) | 20.4% | -6.15% | 1.7% | -67.2% | -32.6% | -7.85%

Structure (SMILES) | growth inhibition [1] | growth inhibition [2] | growth inhibition [3] | growth inhibition [4] | growth inhibition [5] | growth inhibition [6]
Nc1nc2c(c(=O)[nH]1)CN(c1ccc(S(N)(=O)=O)cc1)CN2 | 25.9% | -24.6% | 0.5% | -7.45% | -26.4% | -12.3%
CC1SC(=S)NC1=O (configuration not stated) | -16% | -2.1% | -10.8% | -2% | -10.9% | -0.8%
CCCCCCCOc1ccc(/C=C\c2cc[n+](CCCCCCCC[n+]3ccc(/C=C\c4ccc(OCCCCCCC)cc4)cc3)cc2)cc1 | -22.4% | -7.95% | -14.2% | 22.7% | 8.1% | 10.2%
COc1cc2ccc3c4cc(OC)c(OCc5ccccc5)cc4cnc3c2cc1OC | 40.5% | 0.45% | 4.9% | 18.9% | 27.4% | 23%
CCC(O)C(CC)CC (configuration not stated) | 13.8% | -19.7% | -4.2% | 17% | -10.2% | 14.9%
Cc1nc2c(=O)n3c4c(cccc4c2o1)CCC3 | 14.4% | 10.4% | 21.6% | 14.5% | 14.5% | -48.4%
C=CCNC(=S)NC=C(C(N)=O)C(N)=O | -25.9% | -33% | -22.5% | -19.5% | -4.9% | -19.9%
O=Cc1cccc2[nH]ccc12 | 5.9% | -7.95% | 13% | -4.6% | 7.85% | 3.25%
CC1(C)CC(O)=CC(=O)N1 | 15.9% | -5.75% | -3.85% | 11.7% | 10.3% | 4.45%
CC1(C)Cc2ccccc2C1=O | 16.1% | -4.85% | 4% | -53.6% | -1.65% | -2%
CC[C@@H]1CN(C)[C@H]2Cc3c([nH]c4ccccc34)C(=O)C[C@H]1C2C(=O)OC (some centres not stated) | 13.5% | -14.5% | -19.6% | -47.3% | -26.2% | 18.7%
O=c1c2cccnc2ncn1CCN1CCCC1 | 5.25% | -11.6% | -3.5% | 8.4% | -1.8% | 21.1%
Cn1c(Cc2ccccc2)c([N+](=O)[O-])c(=O)n(C)c1=O | -0.2% | -5.25% | -2.1% | -8.2% | -6.35% | -2.4%
CCOC(=O)Cc1c(Cc2[nH]c(C(=O)OCc3ccccc3)c(CC(=O)OCC)c2CC(=O)OCC)[nH]c(C(=O)OCc2ccccc2)c1CC(=O)OCC | -10.7% | -21.6% | -19% | -3.1% | -3.35% | -17.3%
COc1ccc2c(c1)C(=O)C1CCC(=O)N1C2c1ccc2c(c1)OCO2 (configuration not stated) | -9.65% | 18.3% | 10.2% | 5.9% | 47.1% | -0.3%
O=[N+]([O-])c1ccc(N=P(c2ccccc2)(c2ccccc2)c2ccccc2)n2nnnc12 | 1.25% | -27.8% | -4.65% | -10.2% | -15.2% | -6.85%
CC1(C)OCC2OC(n3cnc4c(N)nc(Cl)nc43)C(OS(C)(=O)=O)C2O1 (configuration not stated) | 3.75% | 16.9% | -13.2% | 8.7% | 4.15% | 30%
CCCCCCCCCCCCSC(=O)Nc1ccc(C(=O)OCC)cc1 | 24.9% | 3.3% | 12.7% | -39.2% | -2.55% | 20.9%
